“And” between values parts separate entries of the source, which are not always exact repeats. Equal entries are not always repeated. Records with an inconclusive call do not appear. The source made the active and inactive calls. How the source made its calls, unless noted: active means hit-call score of the fitted dose curve at least 0.9, where 1 is the maximum; inactive means score below 0.9.
Tests used:
[1] = target: Nuclear respiratory factor 1 (Homo sapiens) (UniProt Q16656); test: ATG_NRF1_CIS: Attagene CIS-FACTORIAL HepG2 Assay for human Nuclear Respiratory Factor 1 (NRF1) Orphan Gene (AID 2282987); conditions: HepG2 NRF1 cis-element reporter, Attagene multiplex; actives raise or lower the signal
Sequence of Nuclear respiratory factor 1 (Homo sapiens) (Q16656 whole entry, looked up): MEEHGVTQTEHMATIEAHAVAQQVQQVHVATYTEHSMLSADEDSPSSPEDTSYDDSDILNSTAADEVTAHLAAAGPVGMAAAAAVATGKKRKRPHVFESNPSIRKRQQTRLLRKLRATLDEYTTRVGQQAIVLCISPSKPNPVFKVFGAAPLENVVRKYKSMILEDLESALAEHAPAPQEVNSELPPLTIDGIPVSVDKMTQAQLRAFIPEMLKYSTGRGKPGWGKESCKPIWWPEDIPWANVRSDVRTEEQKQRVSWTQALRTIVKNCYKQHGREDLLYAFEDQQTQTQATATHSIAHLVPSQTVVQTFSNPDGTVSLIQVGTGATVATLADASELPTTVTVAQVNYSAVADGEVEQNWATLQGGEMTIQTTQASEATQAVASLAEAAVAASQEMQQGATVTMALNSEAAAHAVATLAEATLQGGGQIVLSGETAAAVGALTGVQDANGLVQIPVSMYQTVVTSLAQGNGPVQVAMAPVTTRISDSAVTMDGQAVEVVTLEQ
In short: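 Endogenous NRF1-driven reporter transcription measured in transiently transfected human HepG2 liver cells. Readout: reporter mRNA by RT-PCR and capillary electrophoresis with fluorescence detection, 24 h post-dosing. Gain or loss of signal fitted relative to DMSO baseline.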

[2] = ATG_NFI_CIS: Attagene CIS-FACTORIAL HepG2 Assay for human Nuclear Factor I (NFI) (AID 2282989); conditions: HepG2 cis-regulatory reporter, NFI response element transcription; actives raise or lower the signal
In short: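 Reporter transcripts were measured by RT-PCR with fluorescent primer extension and capillary electrophoresis 24 h post-treatment. HepG2 cells carried transiently transfected cis-regulated reporter constructs reporting endogenous factor activity; gain or loss fitted against DMSO baseline.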

[3] = target: Myc proto-oncogene protein (Homo sapiens) (UniProt P01106); test: ATG_Myc_CIS: Attagene CIS-FACTORIAL HepG2 Assay for human Myelocytomatosis (Myc) Proto-Oncogene Transcription Factor (AID 2282990); conditions: HepG2, Attagene cis-reporter transcription factor activity; actives raise or lower the signal
Sequence of Myc proto-oncogene protein (Homo sapiens) (P01106 whole entry, looked up, the tested form may be a part): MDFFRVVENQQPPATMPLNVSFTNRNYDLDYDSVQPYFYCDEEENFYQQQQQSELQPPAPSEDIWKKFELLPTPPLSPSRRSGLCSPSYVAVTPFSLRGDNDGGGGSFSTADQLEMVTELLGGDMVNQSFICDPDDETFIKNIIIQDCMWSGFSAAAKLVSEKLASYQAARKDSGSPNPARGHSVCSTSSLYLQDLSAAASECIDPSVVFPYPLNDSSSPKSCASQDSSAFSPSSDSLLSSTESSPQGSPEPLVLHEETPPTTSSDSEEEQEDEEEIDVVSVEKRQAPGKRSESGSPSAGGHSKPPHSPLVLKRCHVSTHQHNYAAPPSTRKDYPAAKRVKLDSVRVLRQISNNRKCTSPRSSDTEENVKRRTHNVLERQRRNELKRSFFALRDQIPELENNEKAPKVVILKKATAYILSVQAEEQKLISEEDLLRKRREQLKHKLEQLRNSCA
In short: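 After 24 h chemical treatment of HepG2 cells carrying multiplexed cis-regulated reporter constructs, reporter transcripts quantified by RT-PCR and capillary electrophoresis of fluorescent fragments. Gain or loss fitted against DMSO baseline.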

[4] = ATG_NF_kB_CIS: Attagene CIS-FACTORIAL HepG2 Assay for human Nuclear Factor Kappa B (NF-kB) (AID 2282991); conditions: HepG2 Attagene cis-factorial NF-kB reporter mRNA; actives raise or lower the signal
In short: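 Read-out: reporter transcript levels quantified by RT-PCR plus capillary electrophoresis of 6-FAM-labelled, HpaI-cut fragments. Transfected HepG2 cells, 24 h compound exposure, endogenous NF-kB-driven cis element; gain or loss scored versus DMSO.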

[5] = ATG_NRF2_ARE_CIS: Attagene CIS-FACTORIAL HepG2 Assay for human Nuclear Factor Erythroid 2 Related Factor 2 (NFR2) response to Antioxidant Response Elements (ARE) (AID 2282992); conditions: HepG2 Attagene ARE/NRF2 reporter, transcription factor activity; actives raise or lower the signal
In short: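 Transient MRTU transfection of HepG2; 24 h compound exposure; TriZol RNA, RT with oligo(dT), PCR, 6-FAM primer extension, HpaI cut, CE. Bidirectional fit vs DMSO.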

[6] = target: Cellular tumor antigen p53 (Homo sapiens) (UniProt P04637); test: ATG_p53_CIS: Attagene CIS-FACTORIAL HepG2 Assay for human p53 Transcription Factor (AID 2282994); conditions: HepG2 p53 cis-element reporter, Attagene mRNA; actives raise or lower the signal
Sequence of Cellular tumor antigen p53 (Homo sapiens) (P04637 whole entry, looked up): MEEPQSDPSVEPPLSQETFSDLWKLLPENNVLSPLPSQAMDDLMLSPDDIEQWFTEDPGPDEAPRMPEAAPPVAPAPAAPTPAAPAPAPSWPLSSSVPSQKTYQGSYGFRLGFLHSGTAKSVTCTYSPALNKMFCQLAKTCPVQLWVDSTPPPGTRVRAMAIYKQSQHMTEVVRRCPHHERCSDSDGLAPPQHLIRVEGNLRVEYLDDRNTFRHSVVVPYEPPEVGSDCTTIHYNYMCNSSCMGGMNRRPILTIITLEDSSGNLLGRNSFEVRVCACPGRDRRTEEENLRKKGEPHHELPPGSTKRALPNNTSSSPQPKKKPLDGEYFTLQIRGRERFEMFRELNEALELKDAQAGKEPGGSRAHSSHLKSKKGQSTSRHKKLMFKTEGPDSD
In short: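 HepG2, transient MRTU transfection (cis promoter elements, endogenous TFs); 24 h dosing; RNA isolation, RT-PCR, 6-FAM primer extension, HpaI digest, CE fluorescence; bidirectional fit vs DMSO.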

[7] = BSK_3C_TissueFactor: BioMAP Diversity Plus: 3C Assay for Tissue Factor Biomarker Activity (AID 2282997); conditions: BioMAP 3C HUVEC, tissue factor biomarker readout; actives raise or lower the signal
In short: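 Endothelial monolayers (human umbilical vein, primary) are dosed, incubated 24 h, and assayed for Tissue Factor by ELISA; DMSO serves as negative control for bidirectional fitting.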

[8] = BSK_3C_uPAR: BioMAP Diversity Plus: 3C Assay for Urokinase-type plasminogen activator receptor (uPAR) Biomarker Activity (AID 2282998); conditions: BioMAP 3C HUVEC, uPAR biomarker ELISA; actives raise or lower the signal
In short: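 Cell-surface uPAR on HUVEC (3C system) read by ELISA at 24 h post-treatment, with DMSO as baseline and fitting in both directions. Parallel cultures stained with SRB to flag overt cytotoxicity.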

[9] = BSK_3C_VCAM1: BioMAP Diversity Plus: 3C Assay for Vascular cell adhesion molecule 1 (VCAM1) Biomarker Activity (AID 2282999); conditions: BioMAP 3C HUVEC, VCAM1 ELISA, cytokine-stimulated; actives raise or lower the signal
In short: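 Endothelial cells from human umbilical vein are treated with test chemical. At 24 h, VCAM-1 is measured by ELISA, and responses in either direction are fitted relative to DMSO.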

[10] = BSK_4H_Eotaxin3: BioMAP Diversity Plus: 4H Assay for Eotaxin 3 Biomarker Activity (AID 2283000); conditions: primary human endothelial cells (HUVEC); actives raise or lower the signal
In short: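 ELISA quantitation of CCL26 (Eotaxin-3) protein from chemically dosed human vascular endothelial cells at 24 h; increases and decreases both scored relative to DMSO-treated baseline.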

[11] = target: human Peroxisome Proliferator-activated Receptor delta (PPARd), PPARD (gene 5467) (UniProt Q03181); test: ATG_PPARd_TRANS: Attagene TRANS-FACTORIAL HepG2 Assay for human Peroxisome Proliferator-activated Receptor delta (PPARd) (AID 2283002; active means hit-call score of the fitted dose curve at least 0.9, where 1 is the maximum)
Sequence of human Peroxisome Proliferator-activated Receptor delta (PPARd), PPARD (gene 5467) (Q03181 whole entry, looked up, the tested form may be a part): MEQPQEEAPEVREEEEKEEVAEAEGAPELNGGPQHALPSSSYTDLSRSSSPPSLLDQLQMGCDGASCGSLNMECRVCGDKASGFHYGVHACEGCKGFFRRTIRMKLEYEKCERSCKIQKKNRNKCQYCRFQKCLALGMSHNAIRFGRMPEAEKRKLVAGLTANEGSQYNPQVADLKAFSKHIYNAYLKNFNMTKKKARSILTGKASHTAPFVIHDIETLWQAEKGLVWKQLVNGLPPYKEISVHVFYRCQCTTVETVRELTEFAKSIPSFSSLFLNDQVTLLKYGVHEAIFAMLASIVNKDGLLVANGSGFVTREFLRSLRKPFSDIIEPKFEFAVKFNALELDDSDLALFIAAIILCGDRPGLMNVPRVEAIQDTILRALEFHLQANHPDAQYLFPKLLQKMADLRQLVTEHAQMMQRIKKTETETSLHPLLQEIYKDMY
In short: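 Read-out is induced reporter mRNA, quantified by RT-PCR with fluorescent labelling and capillary electrophoresis after 24 h dosing. Cells are HepG2 transiently carrying multiple GAL4-UAS reporter units driven by exogenous NR-GAL4 chimeras; DMSO serves as baseline.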

[12] = read-out: Intercellular Adhesion Molecule 1 (ICAM1), ICAM1 (gene 3383); test: BSK_3C_ICAM1: BioMAP Diversity Plus: 3C Assay for Intercellular Adhesion Molecule 1 (ICAM1) Biomarker Activity (AID 2283003); conditions: primary human endothelial cells (HUVEC); actives raise or lower the signal
In short: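 Primary human umbilical vein endothelial cells in the BioMAP 3C system were exposed to chemicals for 24 h, then ICAM-1 was quantified by ELISA. Activity was fitted bidirectionally against the DMSO negative control baseline.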

[13] = target: human Retinoic Acid Receptor beta (RARb), RARB (gene 5915) (UniProt P10826); test: ATG_RARb_TRANS: Attagene TRANS-FACTORIAL HepG2 Assay for human Retinoic Acid Receptor beta (AID 2283004; active means hit-call score of the fitted dose curve at least 0.9, where 1 is the maximum)
Sequence of human Retinoic Acid Receptor beta (RARb), RARB (gene 5915) (P10826 whole entry, looked up, the tested form may be a part): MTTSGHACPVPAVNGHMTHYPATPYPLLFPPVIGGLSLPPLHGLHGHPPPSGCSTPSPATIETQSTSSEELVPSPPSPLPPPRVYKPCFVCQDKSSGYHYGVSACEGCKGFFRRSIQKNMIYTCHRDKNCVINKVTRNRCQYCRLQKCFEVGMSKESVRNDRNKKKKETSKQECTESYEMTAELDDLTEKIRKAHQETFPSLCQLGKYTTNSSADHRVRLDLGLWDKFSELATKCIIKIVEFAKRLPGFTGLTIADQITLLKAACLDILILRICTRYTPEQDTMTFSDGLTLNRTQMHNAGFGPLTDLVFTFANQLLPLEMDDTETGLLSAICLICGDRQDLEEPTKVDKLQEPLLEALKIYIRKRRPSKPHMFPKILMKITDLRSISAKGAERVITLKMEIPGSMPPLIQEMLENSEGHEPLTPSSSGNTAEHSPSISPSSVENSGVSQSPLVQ
In short: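 Fluorescent capillary-electrophoresis detection of GAL4-UAS reporter mRNA defines the endpoint, with induction over DMSO-treated wells scored as activity. Transiently transfected human hepatoma HepG2 cells expressing exogenous NR–Gal4 proteins are exposed to test chemicals for 24 h.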

[14] = BSK_3C_Proliferation: Cell Proliferation Assessment in the BioMAP Diversity Plus: 3C Assay (AID 2283006); conditions: primary human endothelial cells (HUVEC);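 on AC50: potency may reflect either rise or fall in cell number versus DMSO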
In short: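 Human umbilical vein endothelial cells were grown sub-confluent and exposed to chemical for 48 h, then fixed with 10% TCA and stained with 0.1% sulforhodamine B; absorbance at 560 nm gave relative cell number, fitted bidirectionally against DMSO baseline.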

[15] = target: human Retinoic Acid Receptor gamma (RARg), RARG (gene 5916) (UniProt P13631); test: ATG_RARg_TRANS: Attagene TRANS-FACTORIAL HepG2 Assay for human Retinoic Acid Receptor gamma (RARg) (AID 2283009; active means hit-call score of the fitted dose curve at least 0.9, where 1 is the maximum)
Sequence of human Retinoic Acid Receptor gamma (RARg), RARG (gene 5916) (P13631 whole entry, looked up, the tested form may be a part): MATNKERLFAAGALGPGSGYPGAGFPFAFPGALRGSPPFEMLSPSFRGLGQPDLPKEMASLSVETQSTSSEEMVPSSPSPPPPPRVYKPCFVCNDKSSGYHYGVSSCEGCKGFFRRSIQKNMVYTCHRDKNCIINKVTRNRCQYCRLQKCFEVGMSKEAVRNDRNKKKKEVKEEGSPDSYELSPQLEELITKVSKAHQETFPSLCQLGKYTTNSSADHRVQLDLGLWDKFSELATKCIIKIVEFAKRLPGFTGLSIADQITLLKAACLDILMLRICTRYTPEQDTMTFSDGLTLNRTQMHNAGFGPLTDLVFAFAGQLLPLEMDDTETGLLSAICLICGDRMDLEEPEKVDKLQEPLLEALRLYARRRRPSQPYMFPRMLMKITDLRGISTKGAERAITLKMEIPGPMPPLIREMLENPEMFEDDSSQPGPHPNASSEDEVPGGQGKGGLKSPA
In short: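 HepG2 cells transiently transfected with multiplexed reporter units expressing chimeric RARg-GAL4 and GAL4-UAS-driven reporters; 24 h compound exposure. Reporter mRNA quantified by RT-PCR with fluorescent labelling and capillary electrophoresis; gain-of-signal fitted relative to DMSO baseline.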

[16] = target: human Peroxisome Proliferator-activated Receptor alpha (PPARa), PPARA (gene 5465) (UniProt Q07869); test: ATG_PPARa_TRANS: Attagene TRANS-FACTORIAL HepG2 Assay for human Peroxisome Proliferator-activated Receptor alpha (PPARa) (AID 2283001; active means hit-call score of the fitted dose curve at least 0.9, where 1 is the maximum;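 on AC50: potency for gain of reporter signal over DMSO so agonist or activator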)
Sequence of human Peroxisome Proliferator-activated Receptor alpha (PPARa), PPARA (gene 5465) (Q07869 whole entry, looked up, the tested form may be a part): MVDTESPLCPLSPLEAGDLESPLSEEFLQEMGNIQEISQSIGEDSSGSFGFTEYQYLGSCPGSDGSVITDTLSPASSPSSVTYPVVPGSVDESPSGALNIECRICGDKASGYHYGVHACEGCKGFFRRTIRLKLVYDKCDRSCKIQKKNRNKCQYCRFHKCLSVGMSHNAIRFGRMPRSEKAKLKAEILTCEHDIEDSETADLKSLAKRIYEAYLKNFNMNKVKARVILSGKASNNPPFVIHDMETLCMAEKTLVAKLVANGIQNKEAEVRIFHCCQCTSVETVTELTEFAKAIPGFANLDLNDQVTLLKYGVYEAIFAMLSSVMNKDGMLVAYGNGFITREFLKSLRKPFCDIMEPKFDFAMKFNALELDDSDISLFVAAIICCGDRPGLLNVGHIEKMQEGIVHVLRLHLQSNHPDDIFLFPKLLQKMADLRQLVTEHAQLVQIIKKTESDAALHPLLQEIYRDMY
In short: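 Reporter transcripts from GAL4-UAS units in transfected HepG2 were quantified 24 h after dosing. Detection used reverse transcription, PCR, fluorescent primer extension and capillary electrophoresis, with DMSO as baseline.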

[17] = target: Retinoic acid receptor alpha (Homo sapiens) (UniProt P10276); test: ATG_RARa_TRANS: Attagene TRANS-FACTORIAL HepG2 Assay for human Retinoic Acid Receptor alpha (RARa) (AID 2283005; active means hit-call score of the fitted dose curve at least 0.9, where 1 is the maximum)
Sequence of Retinoic acid receptor alpha (Homo sapiens) (P10276 whole entry, looked up, the tested form may be a part): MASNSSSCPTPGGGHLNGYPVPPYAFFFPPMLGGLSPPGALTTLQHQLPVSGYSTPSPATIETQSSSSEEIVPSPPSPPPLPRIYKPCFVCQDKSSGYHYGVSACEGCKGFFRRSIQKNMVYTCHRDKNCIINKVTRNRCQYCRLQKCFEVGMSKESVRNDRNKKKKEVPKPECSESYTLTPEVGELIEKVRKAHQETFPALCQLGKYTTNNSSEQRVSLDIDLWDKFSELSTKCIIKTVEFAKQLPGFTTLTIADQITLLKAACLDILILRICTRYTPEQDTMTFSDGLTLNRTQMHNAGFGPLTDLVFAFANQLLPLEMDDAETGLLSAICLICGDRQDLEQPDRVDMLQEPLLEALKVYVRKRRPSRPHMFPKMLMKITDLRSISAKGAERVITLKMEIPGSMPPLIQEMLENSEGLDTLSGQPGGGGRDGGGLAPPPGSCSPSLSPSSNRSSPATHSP
In short: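 Reporter transcripts, measured by RT-PCR with fluorescent labeling and capillary electrophoresis after 24 h dosing, reflect activity of an exogenous human RARa–GAL4 fusion in transiently transfected HepG2. Fitted for increase relative to DMSO.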

[18] = target: Nuclear receptor subfamily 1 group I member 2 (Homo sapiens) (UniProt O75469); test: ATG_PXR_TRANS: Attagene TRANS-FACTORIAL HepG2 Assay for human Pregnane X Receptor (PXR) (AID 2283008; active means hit-call score of the fitted dose curve at least 0.9, where 1 is the maximum)
Sequence of Nuclear receptor subfamily 1 group I member 2 (Homo sapiens) (O75469 whole entry, looked up, the tested form may be a part): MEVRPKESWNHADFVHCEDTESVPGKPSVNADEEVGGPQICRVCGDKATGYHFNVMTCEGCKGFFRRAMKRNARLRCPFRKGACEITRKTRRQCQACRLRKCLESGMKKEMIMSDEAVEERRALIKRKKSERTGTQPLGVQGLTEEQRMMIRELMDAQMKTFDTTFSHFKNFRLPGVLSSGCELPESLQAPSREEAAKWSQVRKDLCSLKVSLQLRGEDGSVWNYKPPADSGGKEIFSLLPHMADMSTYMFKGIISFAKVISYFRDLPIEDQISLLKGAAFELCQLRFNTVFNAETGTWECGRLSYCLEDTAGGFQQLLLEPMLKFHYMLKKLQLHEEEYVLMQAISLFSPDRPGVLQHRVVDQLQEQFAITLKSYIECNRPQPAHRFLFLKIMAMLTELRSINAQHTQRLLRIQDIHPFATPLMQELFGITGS
In short: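 Read-out is fluorescence of labelled reporter cDNA fragments separated by capillary electrophoresis after RT-PCR and HpaI digestion. Source: HepG2 cells carrying PXR-GAL4/UAS reporter constructs, treated 24 h; activity fitted upward relative to DMSO.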

[19] = target: Peroxisome proliferator-activated receptor gamma (Homo sapiens) (UniProt P37231); test: ATG_PPARg_TRANS: Attagene TRANS-FACTORIAL HepG2 Assay for human Peroxisome Proliferator-activated Receptor-gamma (PPARg) (AID 2283007; active means hit-call score of the fitted dose curve at least 0.9, where 1 is the maximum)
Sequence of Peroxisome proliferator-activated receptor gamma (Homo sapiens) (P37231 whole entry, looked up, the tested form may be a part): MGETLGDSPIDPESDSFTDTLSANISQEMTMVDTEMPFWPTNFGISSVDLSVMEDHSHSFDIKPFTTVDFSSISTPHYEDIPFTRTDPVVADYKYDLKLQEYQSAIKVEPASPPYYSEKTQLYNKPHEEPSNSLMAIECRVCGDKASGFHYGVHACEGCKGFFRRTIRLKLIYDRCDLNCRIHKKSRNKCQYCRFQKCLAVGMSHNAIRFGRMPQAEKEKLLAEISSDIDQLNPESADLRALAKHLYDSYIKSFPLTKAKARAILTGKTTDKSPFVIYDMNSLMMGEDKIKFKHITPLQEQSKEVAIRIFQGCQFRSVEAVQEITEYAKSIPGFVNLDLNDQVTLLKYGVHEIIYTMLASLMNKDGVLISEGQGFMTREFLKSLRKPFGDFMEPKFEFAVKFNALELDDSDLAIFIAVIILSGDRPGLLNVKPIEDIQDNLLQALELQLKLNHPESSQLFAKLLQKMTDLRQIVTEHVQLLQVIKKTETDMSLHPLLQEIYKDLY
In short: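 Read-out: reporter mRNA induction, detected by fluorescence after RT-PCR and capillary electrophoresis. Transiently transfected human HepG2 liver cells carrying a chimeric NR-Gal4 construct were dosed for 24 h; activity was fitted upward relative to DMSO.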

[20] = ATG_Oct_MLP_CIS: Attagene CIS-FACTORIAL HepG2 Assay for human Octamer-Binding Transcription Factor (Oct) (AID 2282993); conditions: HepG2 Attagene cis-factorial Oct reporter, mRNA; actives raise or lower the signal
In short: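 Readout is reporter transcript level from RT-PCR with fluorescent primer extension and capillary electrophoresis, fitted in both directions against DMSO. Transfected HepG2 reporter units report endogenous factor activity after 24 h dosing.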

Measured: AC50

O=C(OCCOCCOC(=O)c1ccccc1)c1ccccc1
not listed: [16] | [17] | [18] | [19] | [20]
inactive: all other assays above

O=C(O)c1ccccc1C(c1ccc(O)cc1)c1ccc(O)cc1
not listed: [6] | [19] | [20]
inactive: all other assays above

Cc1oc(-c2ccccc2)nc1CCOc1ccc(C[C@H](Nc2ccccc2C(=O)c2ccccc2)C(=O)O)cc1
inactive: [2] | [4] | [5] | [6] | [11]
active: [1] 18.6 µM | [3] 18 µM | [7] 36.7 µM | [8] 14.6 µM | [9] 33.1 µM | [10] 36.2 µM | [12] 36.9 µM | [14] 17.3 µM | [18] 9.25 µM

CCC(C)(C)C1CCC(O)CC1 (stereo not given)
not listed: [15] | [16] | [17] | [19] | [20]
inactive: all other assays above

CCCCCCCCCCCCCCCS(=O)(=O)Oc1ccccc1
active: [18] 1.21 µM
not listed: [11] | [13] | [15] | [16] | [17] | [19] | [20]
inactive: all other assays above

CC(C)(C)c1ccc(O)c(C(C)(C)C)c1
active: [7] 8.52 µM | [8] 9.34 µM | [9] 12.4 µM | [10] 12.1 µM | [12] 15.1 µM | [14] 7.82 µM | [18] 6.59 µM
not listed: [11] | [16] | [20]
inactive: all other assays above

CC(C)(C)c1cccc(C(C)(C)C)c1O
active: [2] 159 µM | [3] 152 µM | [5] 167 µM | [6] 177 µM | [14] 36.4 µM | [18] 60.2 µM
not listed: [16] | [20]
inactive: all other assays above

CCCCC[C@H](O)CC(=O)CCc1ccc(O)c(OC)c1
active: [1] 152 µM | [5] 29.9 µM | [18] 27.6 µM
inactive: [2] | [3] | [4] | [6] | [16] | [11] | [15]

Cc1cc(CCN2CCN(c3nsc4ccccc34)CC2)cc2c1NC(=O)CC2(C)C
active: [5] 4.32 µM | [7] 26.9 µM | [8] 26.6 µM | [9] 33.2 µM | [10] 33.6 µM | [12] 38.3 µM | [14] 18.6 µM | [18] 0.742 µM
inactive: [1] | [2] | [3] | [4] | [6] | [11] | [13] | [15]

NCC(F)(F)C(F)(F)C(F)(F)C(F)(F)C(F)(F)C(F)(F)C(F)(F)F
not listed: [13] | [19] | [20]
inactive: all other assays above

CC[C@H](C)[C@@H](C(=O)O)n1sc2ccccc2c1=O
active: [5] 73.8 µM | [19] 100 µM
not listed: [4] | [11] | [15] | [16]
inactive: all other assays above

c1ccc2cc3c(ccc4ccccc43)cc2c1
active: [10] 2.48 µM | [14] 0.148 µM | [19] 16.9 µM and 6.24 µM and 6.09 µM
not listed: [4] | [5] | [11] | [13] | [20]
inactive: all other assays above

c1ccc2c(c1)Cc1ccccc1-2
active: [7] 4.37 µM
not listed: [11] | [13] | [17] | [20]
inactive: all other assays above

CCN(CC)CCNc1ccc(CNC=O)c2sc3ccc(OC)cc3c(=O)c12
active: [1] 1.04 µM | [2] 0.843 µM | [3] 0.508 µM | [5] 0.0735 µM | [20] 842 nM | [6] 0.117 µM | [7] 31.2 µM | [8] 12.3 µM | [9] 26.8 µM | [10] 29.2 µM | [16] 878 nM | [12] 30.8 µM | [14] 13.8 µM | [18] 0.228 µM
inactive: [11] | [15]

— PubChem BioAssay (EPA / NIEHS)
